{"source": "PubChem BioAssay AID504408", "about": "(Broad Institute, 2011)", "note": "Out of some 300,000 compounds screened, about 5,200 (1.7%) were called active. The sample as a whole holds a higher share of actives than the screen did. Unmarked numbers belong to inactive results.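 How the source made its calls: active means mean replicate activation of at least 50% with a set share of replicates each reaching 50%; inconclusive means only one of those two conditions met; inactive means mean below 50% and too few replicates reaching it.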"}
{"assay": "HSF-1 response element luciferase induction – NIH3T3-HGL cells, MG132 stress, luminescence, single point, primary screen (AID 504408);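 further: 0% = median of the neutral control wells and 100% = twice that signal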", "details": "NIH3T3-HGL HSF-1 luciferase reporter, MG132, 8 h; at 9 µM; stronger effect = higher value; 100% = twice DMSO control signal"}
{"smiles": "Cc1ccc2nc(-c3ccc(Br)cc3)cn2c1", "activation": "-34.2%"}
{"smiles": "CN(C)CCn1c2c(c(SCC(=O)NCc3ccccc3)nc1=O)CCC2", "activation": "4.29%"}
{"smiles": "CCOc1cc(C(C(=O)NCC2CCCO2)N(C(=O)Cn2nnc3ccccc32)c2cccc(OC)c2)ccc1O", "note": "(stereo unspecified)", "activation": "-1.11%"}
{"smiles": "CCN1CCN(C(c2cccnc2)c2cc(Cl)c3cccnc3c2O)CC1", "note": "(stereo unspecified)", "activation": "-83.7%"}
{"smiles": "Cc1c(C(N)=O)sc2ncn(CCOc3ccccc3)c(=O)c12", "activation": "58.5% (active)"}
{"smiles": "CCCC(=O)Nc1c(O)c2ccccc2[nH]c1=O", "activation": "-31.5%"}
{"smiles": "O=C(COc1ccccc1)Nc1ccc(F)cc1", "activation": "1.97%"}
{"smiles": "O=C(Cn1ncc(N2CCCC2)c(Br)c1=O)c1ccc(Cl)cc1", "activation": "75.4% (active)"}
{"smiles": "Cc1ccc(NC(=O)CSc2cccc3cccnc23)c(C)c1", "activation": "4.2%"}
{"smiles": "N#Cc1cccc(OC(=O)c2ccc3c(=O)n4c(nc3c2)CCC4)c1", "activation": "-0.984%"}
{"smiles": "COc1ccccc1NC(=O)CCN1CCN(c2ccc(Cl)cc2)CC1", "activation": "0.381%"}
{"smiles": "O=C1/C(=C\\c2ccc(O)cc2)CCC1CNc1ccc(Cl)cc1", "note": "(stereo unspecified)", "activation": "-5.88%"}
{"smiles": "COC(=O)[C@@]12CCCN1[C@H](c1ccc(-c3ccc(F)cc3)c(OC)c1)[C@H]1C(=O)N(C)C(=O)[C@H]12", "activation": "42.9%"}
{"smiles": "COc1ccc(S(=O)(=O)N2CCOC23CCN(S(=O)(=O)c2ccc([N+](=O)[O-])cc2)CC3)cc1", "activation": "0.627%"}
{"smiles": "Cc1ccc(SCC(=O)Nc2nncs2)cc1", "activation": "-2.82%"}
{"smiles": "COC(=O)CN1C(=S)N(c2ccccc2)C(=O)C1CC(=O)Nc1ccc(Cl)cc1", "note": "(stereo unspecified)", "activation": "4.42%"}
{"smiles": "OCCCNc1nc(-c2ccccc2)c2cc(Cl)ccc2n1", "activation": "-8.88%"}
{"smiles": "O=C(COc1ccc(Cl)cc1)Nc1ccccc1CO", "activation": "3.44%"}
{"smiles": "Nn1cnnc1N/N=C/c1cc([N+](=O)[O-])c(Cl)cc1Cl", "activation": "56.4% (active)"}
{"smiles": "Cc1nn(-c2ccccc2)c2sc(C(=O)N(Cc3ccco3)C(C)C(=O)NC(C)(C)C)cc12", "note": "(stereo unspecified)", "activation": "91.4% (active)"}
{"smiles": "COC(=O)N/N=C/c1c[n+]([O-])c2ccccc2[n+]1[O-]", "activation": "0.846%"}
{"smiles": "OCCN1CCN(C(=S)c2ccc(-c3ccccc3)cc2)CC1", "activation": "-5.27%"}
{"smiles": "CC(=C/c1ccccc1)/C=N/NC(=O)c1cc(C)oc1C", "activation": "32%"}
{"smiles": "CCCCn1c(N)c(N(CC(C)C)C(=O)c2cccc(S(=O)(=O)N3CCN(C(C)=O)CC3)c2)c(=O)[nH]c1=O", "activation": "-4.85%"}
{"smiles": "CCOc1ccc(CCNC(=O)COC(=O)c2ccc(F)c(S(=O)(=O)N3CCOCC3)c2)cc1OCC", "activation": "-9.54%"}
{"smiles": "O=C(/C=C/c1ccc(OCc2c(F)cccc2Cl)cc1)N1CCOCC1", "activation": "67.7% (active)"}
